Test results from PubChem BioAssay (EPA / NIEHS).
Several values for one entry are separate records, joined by “and”; a condition that tells them apart may be missing. Equal values may be shown once. The source holds several records for some structures; these can differ, active in one and inactive in another. Activity calls are given as the source filed them. How the source made its calls: active means hit-call score of the fitted dose curve at least 0.9, where 1 is the maximum; inactive means score below 0.9.

Columns and labels:
[1] = read-out: Urokinase-type plasminogen activator receptor (uPAR), PLAUR (gene 5329); test: BSK_4H_uPAR: BioMAP Diversity Plus: 4H Assay for Urokinase-type plasminogen activator receptor (uPAR) Biomarker Activity (AID 2283030); settings: primary human endothelial cells (HUVEC); actives raise or lower the signal
Outline: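 Primary human umbilical vein endothelial cells were exposed to chemical for 24 h before cell-surface uPAR was quantified by ELISA. Activity was fitted bidirectionally against the DMSO negative control baseline.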

[2] = read-out: Vascular endothelial growth factor receptor 2 (Homo sapiens) (UniProt P35968); test: BSK_4H_VEGFRII: BioMAP Diversity Plus: 4H Assay for Vascular endothelial growth factor receptor 2 (VEGFR2) Biomarker Activity (AID 2283031); settings: primary human endothelial cells (HUVEC); actives raise or lower the signal;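 on AC50: cell-surface VEGFR2 protein level quantified by ELISA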
Outline: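 Primary human umbilical vein endothelial cells in the BioMAP 4H system were dosed with test chemical, and 24 h later VEGFRII was measured by ELISA. Activity was fitted bidirectionally against DMSO as negative control and baseline.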

[3] = read-out: Vascular cell adhesion molecule 1 (VCAM1), VCAM1 (gene 7412); test: BSK_4H_VCAM1: BioMAP Diversity Plus: 4H Assay for Vascular cell adhesion molecule 1 (VCAM1) Biomarker Activity (AID 2283033); settings: primary human endothelial cells (HUVEC); actives raise or lower the signal
Outline: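 Primary human umbilical vein endothelial cells, 4H stimulation system, treated for 24 h; cell-surface VCAM-1 quantified by ELISA. Bidirectional fitting against DMSO; cytotoxicity tracked by SRB total-protein staining in parallel cultures.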

[4] = read-out: Interferon-gamma inducible Protein 10 (IP10), CXCL10 (gene 3627); test: BSK_BE3C_IP10: BioMAP Diversity Plus: BE3C Assay for Interferon-gamma inducible Protein 10 (IP10) Biomarker Activity (AID 2283034); settings: primary human bronchial epithelial cells; actives raise or lower the signal
Outline: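 Primary human bronchial epithelial cells, with IP-10 measured by ELISA 24 hours after chemical dosing. Bidirectional fit against DMSO; cytotoxicity checked by SRB total protein staining in parallel cultures.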

[5] = read-out: Monokine induced gamma interferon (MIG), CXCL9 (gene 4283); test: BSK_BE3C_MIG: BioMAP Diversity Plus: BE3C Assay for Monokine induced gamma interferon (MIG) Biomarker Activity (AID 2283035); settings: primary human bronchial epithelial cells; actives raise or lower the signal;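 further: MIG protein measured by ELISA in BE3C cultures after 24 h of dosing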
Outline: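 MIG level was determined by ELISA after 24 h chemical treatment of primary human bronchial epithelial cells. Values were fitted bidirectionally with DMSO as the negative control and activity baseline.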

[6] = read-out: Plasminogen activator inhibitor-1 (PAI1), SERPINE1 (gene 5054); test: BSK_BE3C_PAI1: BioMAP Diversity Plus: BE3C Assay for Plasminogen activator inhibitor-1 (PAI1) Biomarker Activity (AID 2283037); settings: primary human bronchial epithelial cells; actives raise or lower the signal
Outline: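 Primary human bronchial epithelial cells (BE3C system) exposed 24 h; PAI-1 quantified by ELISA. Parallel sulforhodamine B staining of total protein flags cytotoxicity. Bidirectional fit versus DMSO.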

[7] = read-out: urokinase plasminogen activator (uPA), PLAU (gene 5328); test: BSK_BE3C_uPA: BioMAP Diversity Plus: BE3C Assay for urokinase plasminogen activator (uPA) Biomarker Activity (AID 2283038); settings: primary human bronchial epithelial cells; actives raise or lower the signal;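 further: uPA protein level quantified by ELISA in cell cultures; uPA read one day after compound addition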
Outline: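 Human primary bronchial epithelial cells were exposed to chemical for 24 h, then uPA levels were measured by ELISA. Responses were fitted bidirectionally against DMSO as negative control and baseline. Parallel SRB staining of total protein gauged overt cytotoxicity.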

[8] = read-out: Urokinase-type plasminogen activator receptor (uPAR), PLAUR (gene 5329); test: BSK_BE3C_uPAR: BioMAP Diversity Plus: BE3C Assay for Urokinase-type plasminogen activator receptor (uPAR) Biomarker Activity (AID 2283039); settings: primary human bronchial epithelial cells; actives raise or lower the signal;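 further: cells exposed to compound for one day before measurement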
Outline: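 Primary human bronchial epithelial cells dosed for 24 h; uPAR quantified by ELISA with bidirectional fitting against DMSO. Overt cytotoxicity assessed in parallel cultures by SRB total-protein staining (0.1% SRB, 560 nm).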

[9] = read-out: Human Leukocyte Antigen - DR isotype (HLADR), HLA-DRA (gene 3122); test: BSK_BE3C_HLADR: BioMAP Diversity Plus: BE3C Assay for Human Leukocyte Antigen - DR isotype (HLADR) Biomarker Activity (AID 2283032); settings: primary human bronchial epithelial cells; actives raise or lower the signal
Outline: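 Human primary bronchial epithelial cells (BE3C system) exposed to compound for 24 hours; cell-surface HLA-DR measured by ELISA, fitted bidirectionally relative to DMSO. Total protein by SRB in parallel cultures tracked cytotoxicity.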

[10] = read-out: Transforming growth factor beta 1 (TGFb1), TGFB1 (gene 7040); test: BSK_BE3C_TGFb1: BioMAP Diversity Plus: BE3C Assay for Transforming growth factor beta 1 (TGFb1) Biomarker Activity (AID 2283036); settings: primary human bronchial epithelial cells; actives raise or lower the signal
Outline: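 Primary human bronchial epithelial cells dosed with chemical; TGF-b1 measured by ELISA 24 h after dosing. Bidirectional curve fitting against DMSO negative control; SRB total-protein staining in parallel cultures gauged cytotoxicity.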

Structure (SMILES) | outcome [1] | outcome [2] | outcome [3] | outcome [4] | outcome [5] | outcome [6] | outcome [7] | outcome [8] | outcome [9] | AC50 [1] | outcome [10] | AC50 [2] | AC50 [9] | AC50 [3] | AC50 [4] | AC50 [6]
O=C(O)C(F)(OC(F)(F)C(F)(OC(F)(F)C(F)(OC(F)(F)C(F)(F)C(F)(F)F)C(F)(F)F)C(F)(F)F)C(F)(F)F (configuration not stated) | inactive | inactive | inactive | inactive | inactive | inactive | inactive | inactive |  |  |  |  |  |  |  | 
CCO[Si](CCC(F)(F)C(F)(F)C(F)(F)C(F)(F)C(F)(F)C(F)(F)F)(OCC)OCC | inactive | inactive | inactive | inactive | inactive | inactive | inactive | inactive | inactive |  |  |  |  |  |  | 
O=C(O)C(F)(F)C(F)(F)C(F)(F)F | inactive | inactive | inactive | inactive | inactive | inactive | inactive | inactive | inactive |  |  |  |  |  |  | 
CCCCCCCOC(=O)c1ccccc1C(=O)OCCCCCCC |  | inactive | inactive | inactive | inactive | inactive | inactive | inactive |  | 4.08 µM (active) | inactive |  |  |  |  | 
C#C[C@]1(O)CC[C@H]2[C@@H]3CCc4cc(OC)ccc4[C@H]3CC[C@@]21C | inactive | inactive | inactive | inactive | inactive | inactive | inactive | inactive |  |  | inactive |  |  |  |  | 
CCCCCCCCC(F)(F)C(F)(F)C(F)(F)C(F)(F)C(F)(F)C(F)(F)F | inactive | inactive | inactive | inactive | inactive | inactive | inactive | inactive |  |  |  |  |  |  |  | 
O=C(CC(=O)C(F)(F)C(F)(F)F)C(F)(F)F | inactive | inactive | inactive | inactive | inactive | inactive | inactive | inactive | inactive |  |  |  |  |  |  | 
FC(F)(F)C(F)(F)C(F)(F)C(F)(F)C(F)(F)C(F)(F)C(F)(F)C(F)(F)F | inactive | inactive | inactive | inactive | inactive | inactive | inactive | inactive | inactive |  |  |  |  |  |  | 
CCCCNc1ccccc1 | inactive | inactive | inactive | inactive | inactive | inactive | inactive | inactive |  |  | inactive |  |  |  |  | 
FC(F)(F)C(F)(F)C(F)(F)C(F)(F)C(F)(F)CCI | inactive | inactive | inactive | inactive | inactive | inactive | inactive | inactive | inactive |  |  |  |  |  |  | 
O=S(=O)(O)C(F)(F)C(F)(F)C(F)(F)C(F)(F)C(F)(F)C(F)(F)C(F)(F)F | inactive | inactive | inactive | inactive | inactive | inactive | inactive | inactive |  |  |  |  |  |  |  | 
CCc1ccc(C(c2ccc(CC)cc2)C(Cl)Cl)cc1 |  |  |  |  | inactive |  | inactive | inactive |  | 32.3 µM (active) | inactive | 13.1 µM (active) | 13.6 µM (active) | 28.5 µM (active) | 20 µM (active) | 20 µM (active)
N=C(N)C(F)(F)C(F)(F)C(F)(F)C(F)(F)C(F)(F)C(F)(F)C(F)(F)F | inactive | inactive |  | inactive | inactive | inactive | inactive | inactive |  |  |  |  |  | 21.1 µM (active) and 44.1 µM (active) | 48.6 µM (active) | 
C=C(C)C(=O)OCCC(F)(F)C(F)(F)C(F)(F)C(F)(F)C(F)(C(F)(F)F)C(F)(F)F | inactive | inactive | inactive | inactive | inactive | inactive | inactive | inactive |  |  |  |  |  |  |  | 
CC(CCl)OP(=O)(OC(C)CCl)OC(C)CCl (configuration not stated) | inactive | inactive | inactive | inactive | inactive | inactive | inactive | inactive | inactive |  | inactive |  |  |  |  | 
CC(=O)Nc1ccc(N=Nc2cc(C)ccc2O)cc1 | inactive | inactive | inactive |  | inactive | inactive | inactive | inactive | inactive |  | inactive |  |  |  | 29.7 µM (active) | 
O=S(=O)(OCCOC(F)(F)F)C(F)(F)F | inactive | inactive | inactive | inactive | inactive | inactive | inactive | inactive | inactive |  |  |  |  |  |  | 
